About 1,700 (3.3%) of roughly 52,000 compounds were called active. Cut-off read from the data, not from the text of the source: active = survival mostly below about 52% (no sharp cut-off); inactive = mostly above about 56%. This excerpt belongs to a sample that is enriched for actives.

Data on 93 compounds can be found in PubChem BioAssay AID463173 (ICCB-Longwood Screening Facility, Harvard Medical School, 2010).

The test system of this test is Wild type. The test can be described thus: growth inhibition of S. aureus wild type versus tarO mutant, primary screen, teichoic acid synthesis inhibitors, RN4220, OD600 (AID 463173). The following applies: S. aureus RN4220 wild type/DeltatarO growth, OD600, 18 h, stronger effect = lower value, screened at 18.75 µg/mL (by protocol).
As to `CCOC(=O)C1CCN(C(=O)c2ccc3c(c2)N=C(CC)c2cc(C)ccc2S3)CC1`, the survival was 29% (inactive).

As for `CCCCCc1ccc(-c2ccc(C(=O)Oc3ccc(C(=O)OC)cc3)cc2)nc1`, the survival was 74% (inactive).

For the compound `COC(=O)c1ccccc1NC(=O)c1cc(-c2ccc(Cl)cc2)on1`, the survival was 71% (inactive).

For the compound `COc1nc(-c2ccc(C)cc2)ccc1-c1noc(-c2ccccc2Br)n1`, the survival is 2% (active).

For the compound `Cc1ccc(CN2C(=O)CN(C3CCC(C)CC3)C(=O)C2c2ccc(F)cc2)cc1` (stereo not drawn), the survival is 119% (inactive).

As for `CCOc1ccccc1CC1C(=O)Nc2ccc(Br)cc21` (stereo not drawn), the survival was 73% (inactive).

As for `CC(=O)NC1N=C(C)N(c2ccccc2)C1=O` (stereo not drawn), the survival is 101% (inactive).

For the compound `O=C(Cn1c(=O)sc2ccccc21)Nc1ccc(O)cc1`, the survival is 103% (inactive).

As for `COC(=O)c1sc(-c2ccccc2)cc1NC(=O)Nc1ccc(Cl)cc1`, the survival was 4% (active).

Take `Cc1ccc2[nH]c3c(=O)n(CC(=O)NC(C)C)ncc3c2c1`: the survival is 1% (active).

`Cc1ccc(OCc2nc3ccccc3n2Cc2ccccc2Cl)cc1`: the survival is 7% (active).

Consider `O=C(CSC1=Nc2ccccc2C2=NC(Cc3ccccc3)C(=O)N12)Nc1cccc(Cl)c1` (stereo not drawn), for which the survival is 76% (inactive).

Regarding `COC(=O)c1ccc([C@@H]2Nc3c(C)cc(C)cc3[C@@H]3C=CC[C@@H]32)cc1`, the survival was 87% (inactive).

For `COc1ccc(NC(=O)Cn2c(=O)n(CC3CCCO3)c(=O)c3ccccc32)c(OC)c1` (stereo not drawn), the survival was 86% (inactive).

Consider `COc1ccc(C2C(=O)N(C3CCCCCC3)CC(=O)N2Cc2ccc(C)cc2)cc1` (stereo not drawn), for which the survival is 75% (inactive).

With `CCOC(=O)c1cnc2ccc(OC(F)(F)F)cc2c1Nc1ccccc1C(=O)O`, the survival was 52% (inactive).

For `CCOC(=O)N1CCC(NC(=O)c2c(C)nn(-c3cccc(C)c3)c2-n2cccc2)CC1`, the survival is 85% (inactive).

Regarding `COc1ccc(N2CCN(S(=O)(=O)c3cc(Br)cc4c3N(C(=O)C3CC3)CC4)CC2)cc1`, the survival is 90% (inactive).

For the compound `Cc1ccc(C(Nc2ccccn2)c2ccc3cccnc3c2O)cc1` (stereo not drawn), the survival was 6% (active).

For the compound `Cc1ccc(CC(=O)N(Cc2nc(-c3ccc(C)cc3)no2)C(C)C)cc1`, the survival is -1% (active).

Regarding `O=c1c2ccccc2n(Cc2ccccc2Cl)c(=O)n1CCc1ccccc1`, the survival was 15% (active).

Turning to `COCc1nc2ccccc2n1Cc1cccc(C)c1`, the survival was 81% (inactive).

For the compound `Cc1cccc(C(=O)Nc2cccc(OCc3cc(=O)n4c(C)csc4n3)c2)c1`, the survival was 79% (inactive).

In the case of `CN(C(=O)c1ccc2c(c1)N(Cc1cccc(Cl)c1)C(=O)c1ccccc1S2=O)C1CCCCC1` (stereo not drawn), the survival was 95% (inactive).

With `Cc1ccccc1CN1C(=O)c2ccccc2Sc2ccc(C(=O)NC(C)c3ccccc3)cc21` (stereo not drawn), the survival was 81% (inactive).

Take `Cc1ccccc1Nc1c(-c2ccc(Cl)s2)nc2c(C)cccn12`: the survival is 69% (inactive).

As for `Cc1ccc2oc(=O)c(-c3nc(-c4cccs4)no3)cc2c1`, the survival is 94% (inactive).

As for `CC(C)c1ccc(NS(=O)(=O)c2ccc3[nH]cc(C(=O)NC4CCCCC4)c(=O)c3c2)cc1`, the survival was 13% (inactive).

With `CCc1ccc(NC(=O)C2CCN(c3nc(-c4ccc(OC)cc4)no3)CC2)cc1`, the survival is 66% (inactive).

`CCC(Sc1nnc(C)n2c1cc1sccc12)C(=O)Nc1ccccc1F` (stereo not drawn): the survival is 79% (inactive).

On to `O=C(Cc1ccccc1)Nc1sc2c(c1C(=O)Nc1cccc(Cl)c1)CCCCC2`, for which the survival is 91% (inactive).

`Cc1ccc(C)c(N2CCN(C(c3ccccc3)c3nnc(-c4ccccc4F)o3)CC2)c1` (stereo not drawn): the survival was 53% (inactive).

Take `Cc1sc2c(c1C)c(=O)n(Cc1ccccc1)c(=O)n2CC(=O)N(C)c1ccccc1`: the survival is 89% (inactive).

On to `O=C1CC(c2ccccc2)Cc2[nH]c(=O)c(C(=O)Nc3cccc(F)c3)cc21` (stereo not drawn), for which the survival is 85% (inactive).

On to `Cc1ccc(CNC(=O)C2CCN(S(=O)(=O)c3cn(C)cn3)CC2)cc1`, for which the survival was 82% (inactive).

For `CCOc1cccc2sc(NC(=O)CS(=O)(=O)c3ccc(C)cc3)nc12`, the survival was 72% (inactive).

On to `COc1cccc2cc(-c3nc4ccc(C)cc4[nH]3)c(=O)oc12`, for which the survival was 73% (inactive).

Take `Cc1cc(C)n(-c2nc3ccccc3nc2Nc2cccc(C(F)(F)F)c2)n1`: the survival was 86% (inactive).

As for `CCc1nc2c(cnn2-c2ccc(C)cc2)c(=O)n1-c1ccc(C)cc1`, the survival was 18% (active).

For `Cc1oc(-c2ccc(Cl)cc2)nc1CS(=O)CC(=O)N1CCN(c2cccc(C(F)(F)F)c2)CC1` (stereo not drawn), the survival was 80% (inactive).

In the case of `COc1ccc(C(=O)/C=C/c2cn(CC(O)CN3CCc4ccccc43)c3ccccc23)cc1OC` (stereo not drawn), the survival was 87% (inactive).

`CCOC(=O)c1scc(-c2ccc(C)cc2)c1S(=O)(=O)Nc1ccc(OC)c(Cl)c1`: the survival is 90% (inactive).

Take `CCOc1ccc(NC(=O)N2CCC(CN3CCC(C)CC3)CC2)cc1`: the survival was 127% (inactive).

As to `COCCn1ccc2c(OCC(=O)Nc3cccc(OC)c3)cccc2c1=O`, the survival was 90% (inactive).

Turning to `Cc1nn(C(=O)COc2ccccc2Br)c(C)c1Sc1ccccc1`, the survival was 57% (inactive).

In the case of `O=C(CSc1nc2nccnc2c(=O)n1CCc1c[nH]c2ccccc12)Nc1ccc(F)cc1`, the survival was 42% (inactive).

As to `O=C1NC(=O)C(Nc2ccccc2Cl)S1` (stereo not drawn), the survival was 108% (inactive).

Take `COc1ccccc1CNC(=O)CN1C(=O)CSc2ccc(S(=O)(=O)N3CCCCC3)cc21`: the survival was 83% (inactive).

Turning to `O=C(c1cc(-c2ccccc2)on1)N1CCCCC1`, the survival is 113% (inactive).

`N#Cc1c(-n2ncnc2-c2ccc(Br)cc2)sc2c1CCCCC2`: the survival was 2% (active).

With `Cc1ccc(-c2cc3ncc(C(=O)c4cc(Cl)c(C)cc4O)cn3n2)cc1`, the survival was 91% (inactive).

Turning to `CC(C)(C)OC(=O)N1CCC(c2c(C(=O)NC3CCN(Cc4ccccc4)CC3)cnn2-c2cccc(F)c2)CC1`, the survival was 76% (inactive).

`COc1ccc2cc(CNc3ccccc3)c(=O)n(CC(=O)Nc3ccc(C)cc3C)c2c1`: the survival was -2% (active).

`Cc1ccccc1NC(=O)Cn1cc(S(=O)(=O)c2ccccc2)c(=O)c2ccccc21`: the survival is 105% (inactive).

As for `N#Cc1ccccc1Cn1c(SCC(=O)NCc2ccccc2)nc2ccccc21`, the survival was 75% (inactive).

In the case of `CCOc1ccc(CNS(=O)(=O)c2c(C(=O)N3CCC(C)CC3)c(C)n(C)c2C)cc1OC`, the survival is 71% (inactive).

For `Cc1ccccc1SCC(=O)O`, the survival was 106% (inactive).

Consider `Cc1ccccc1C(=O)Nc1sc2c(c1C(=O)N1CCCCC1)CCC(C(C)(C)C)C2` (stereo not drawn), for which the survival was 1% (active).

Consider `O=C(Nc1nnc(S(=O)(=O)N2CCCc3ccccc32)s1)c1cccc(Cl)c1`, for which the survival is 6% (active).

On to `Cc1ccc(-c2nc(Cn3c(=O)cc(-c4ccccc4)c4c(C)nn(C)c43)c(C)o2)cc1`, for which the survival is 120% (inactive).

As for `CCc1c(C)nc2nncn2c1Nc1cccc(C)c1`, the survival was 91% (inactive).

Regarding `C/C=C/C(=O)Nc1ccc(Cl)c(Cl)c1`, the survival is 108% (inactive).

Consider `COc1ccccc1CNc1nc(-c2ccco2)nn1C(=O)c1cc(OC)c(OC)c(OC)c1`, for which the survival was 69% (inactive).

As for `O=C(CSc1nccn1Cc1ccccc1)Nc1ccc2c(c1)OCO2`, the survival is 138% (inactive).

On to `CCCCn1c(SCC(=O)c2ccccc2)nc2sc3c(c2c1=O)CCCC3`, for which the survival was 62% (inactive).

Regarding `C#CCSc1nc2sc3c(c2c(=O)n1Cc1ccccc1)CCCC3`, the survival was 44% (inactive).

For the compound `CCOc1cc(CNc2ccc(C(=O)O)cc2)ccc1OCc1ccccc1`, the survival is 57% (inactive).

On to `Cc1ccc(CNC(=O)CN2C(=O)CCc3cc(S(=O)(=O)N4CCCCC4)ccc32)cc1`, for which the survival is 91% (inactive).

For the compound `COc1ccc(C2=C(C)C(N3CCC(C(=O)NCc4ccco4)CC3)=NS2(=O)=O)cc1`, the survival was 56% (inactive).

With `Cc1cc2c(cc1S(=O)(=O)N(C)CC(=O)Nc1cccc(C#N)c1)OCC(=O)N2`, the survival was -4% (active).

For the compound `CCc1nnc(SCc2nc(-c3ccc(OC)cc3)oc2C)c2cc3sccc3n12`, the survival is 86% (inactive).

On to `Cc1ccccc1NC(=O)c1ccc(F)c(S(=O)(=O)N(C)Cc2ccccc2)c1`, for which the survival was 66% (inactive).

Consider `Brc1ccc2nc(SCCOc3ccccc3)[nH]c2c1`, for which the survival is 0% (active).

In the case of `CC1CCN(c2nc3c(-c4cccc(Br)c4)nnn3c3ccccc23)CC1`, the survival was 85% (inactive).

As for `CCOc1ccc(Cn2c(CNS(=O)(=O)c3ccc(CC)cc3)nc3cccnc32)cc1`, the survival is 69% (inactive).

Consider `Oc1ccc(Nc2nc(-c3ccc(Cl)cc3)nc3ccccc23)cc1`, for which the survival was 3% (active).

On to `CC1CCc2c(sc3ncnc(NCCOCCO)c23)C1` (stereo not drawn), for which the survival is 106% (inactive).

On to `O=C(CC(c1cccs1)N1Cc2ccccc2C1=O)Nc1ccc(F)cc1` (stereo not drawn), for which the survival was 91% (inactive).

For the compound `CCN1CCN(c2cc(C)c3cc(NC(=O)c4cccc(Cl)c4)ccc3n2)CC1`, the survival was 57% (inactive).

For the compound `CCOC(=O)C(C)Sc1nc(-c2ccccc2Cl)cc(-c2ccccc2)c1C#N` (stereo not drawn), the survival is 79% (inactive).

For the compound `Cc1ccc(CNC(=O)CSc2nc3n[nH]c(C)c3c(=N)n2-c2ccccc2Cl)cc1`, the survival was 83% (inactive).

With `O=C(NC1CCCC1)c1ccc(CSc2nc3cccnc3n2Cc2ccc(F)cc2)cc1`, the survival was 45% (inactive).

Turning to `COc1ccc(CCC(=O)NCc2ccc3c(c2)CCN3C(=O)c2cccc(C)c2)cc1`, the survival is 67% (inactive).

With `CCOc1ccc2c(c1)c(=O)c(C(=O)c1ccc3c(c1)OCO3)cn2Cc1cccc(F)c1`, the survival was 91% (inactive).

With `Cc1ccc(S(=O)(=O)c2nc(-c3ccccc3Cl)oc2N2CCCCCC2)cc1`, the survival was 20% (inactive).

For the compound `COc1ccccc1C(=O)NC(=O)Nc1ccc(-n2nc(C(F)(F)F)cc2C(F)(F)F)cc1`, the survival is 101% (inactive).

Regarding `O=C(C1CCN(c2nc3ccccc3[nH]2)CC1)N1CCN(c2cccc(Cl)c2)CC1`, the survival was 0% (active).

In the case of `Cc1ccccc1Cn1cnc2nc3c(cc2c1=O)CC(C)CC3` (stereo not drawn), the survival was 0% (active).

Consider `CC(C)CC(=O)n1nc(-c2ccco2)nc1NCc1ccc(Cl)cc1`, for which the survival was 83% (inactive).

As to `O=C(NCCc1ccccc1)c1cnn(-c2ccc(F)cc2)c1-n1cccc1`, the survival is 49% (inactive).

As for `O=C(O)CCC(=O)N1CCc2cc(S(=O)(=O)NCc3ccc(F)cc3)ccc21`, the survival is 85% (inactive).

As for `O=C(CN1C(=O)c2ccccc2Sc2ncccc21)Nc1cccc(C(F)(F)F)c1`, the survival is 85% (inactive).

Turning to `COc1ccc(-c2nc3ccccc3o2)cc1NC(=O)c1ccc(OCC(C)C)cc1`, the survival was 55% (inactive).
